Measured values from PubChem BioAssay (NCI).
This is part of a sample that, as a whole, favours compounds with a hit. Of some 83,000 tested, about 20% had one in any assay.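 Growth was measured after 48 h exposure to one concentration of compound in 96-well plates. Values under 10 count as active.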 A number with no mark means an inactive call. Calls of active or inactive are those of the source.

Assays:
Assay in all cases: NCI-60 one-dose screen, 48 h (100 = growth as untreated, 0 = no growth, -100 = all killed)
Conditions in all cases: 10 µM unless noted
[1] = test system: NCI-H23 lung
[2] = test system: NCI-H226 lung
[3] = test system: NCI-H322M lung
[4] = test system: HOP-62 NSCLC
[5] = test system: NCI-H460 lung
[6] = test system: HOP-92 NSCLC
[7] = test system: NCI-H522 lung
[8] = test system: A549/ATCC NSCLC
[9] = test system: 786-0 renal
[10] = test system: COLO 205 colon

Compound | growth [1] | growth [2] | growth [3] | growth [4] | growth [5] | growth [6] | growth [7] | growth [8] | growth [9] | growth [10]
NC(=S)N/N=C/c1ccc(OC(=O)COc2cc(Cl)c(Cl)cc2Cl)cn1 | 28.1% | 84.6% | 57.2% | 85.6% | 79.9% | 48.6% | 23.8% | 107% | 19.9% | 117%
COC(=O)C(c1ccccc1)C(CC(=O)c1ccccc1)c1ccccc1 (stereo not given) | 78.3% | 75.1% | 75.6% | 91.4% | 109% | 62.6% | 61.9% | 95.4% | 106% | 105%
Clc1nc(Nc2ccccc2)nc(Nc2ccccc2)n1 | 103% | 91.2% | 96.3% | 81.5% | 109% | 77.9% | 83.8% | 104% | 84.4% | 108%
Nc1nc(N)nc(NCc2ccccc2)n1 | 97.1% | 95.4% | 95.4% | 105% | 109% | 108% | 99.3% | 101% | 102% | 119%
O=C1NC(=O)C(=Cc2cn(Cc3ccccn3)c3ccccc23)C(=O)N1 | 103% | 79.7% | 105% | 92.7% | 11.9% | 95.8% | 92.6% | 76.3% | 100% | 54.4%
COc1cc(OC)cc(C2C3=C(COC3=O)Nc3cc(OC)ccc32)c1 (stereo not given) | 12.1% | -3.11% (active) | 50.5% | 22% | 4.2% (active) | 52.6% | -40.5% (active) | 16.6% | 11% | -74.1% (active)
CCN(CC)CCCC(Nc1c2ccc(Cl)cc2nc2ccc(OC)cc12)c1ccc(Cl)cc1 (stereo not given) | 62.1% | 37% | -17.1% (active) | 25.4% | -69.2% (active) | 7.29% (active) | -68.7% (active) | -42.5% (active) | -84% (active) | -73.8% (active)
CC1=CC2(C)/C=C(C)/C=C\CC(O)/C=C3/C=CC(=C4C(=O)OC2(CC1C)C4=O)OC3 (stereo not given) | -97.5% (active) | 59.4% | 98.8% | 90.9% | 29.2% | -75.7% (active) | -50.5% (active) | 8.64% (active) | -92.1% (active) | -80.5% (active)
S=c1[nH]cccc1-c1nnc2n1Nc1nc3ccccc3cc1CS2 | 90.7% | 91.1% | 101% | 90.1% | 99.6% | 99.5% | 89% | 110% | 100% | 111%
Cc1ccc2nc3c(cc2c1)CSc1nnc(-c2ccc[nH]c2=S)n1N3 | 98.6% | 91.5% | 99.9% | 95.8% | 99.2% | 102% | 83.7% | 99.7% | 98.7% | 110%
Cn1c(COC(=O)N2CCCCC2)nc2c(N3CCOCC3)nc(-c3ccccc3)nc21 | -75.9% (active) | -60.8% (active) | 37.4% | -31.3% (active) | -55.9% (active) | -64.7% (active) | -53.2% (active) | -39.7% (active) | -75.1% (active) | -60.2% (active)
O=C1OC(=O)C2C1CC=CC2c1ccccc1 (stereo not given) | 84.7% | 90.6% | 102% | 78.8% | 75.5% | 85.3% | 93.6% | 88% | 94.9% | 93.7%
O=C(O)CNC(=O)CN1C(=O)c2ccccc2C1=O | 102% | 89.1% | 104% | 88.3% | 103% | 97.4% | 100% | 81.6% | 98.4% | 104%
CC1(C)CCCN1CCCN1c2ccccc2Sc2ccc(Cl)cc21 | 72.5% | 82.9% | 74.1% | 77% | 60.8% | 62.9% | 76.6% | 83.8% | 54.2% | 43.6%
O=C(NCCc1ccccn1)OCc1nc2nc(Cl)nc(N3CCOCC3)c2[nH]1 | 37.6% | -53.2% (active) | 43.9% | 27.3% | 3.35% (active) | 22.4% | -34.4% (active) | 43.5% | 13.9% | 17.2%
C#Cc1cccc(NC(=O)Nc2cccc(N=C=S)c2)c1 | 99.3% [8.25 µM] | 101% [8.25 µM] | 95.1% [8.25 µM] | 115% [8.25 µM] | 112% [8.25 µM] | 106% [8.25 µM] | 90.9% [8.25 µM] | 90.8% [8.25 µM] | 95.4% [8.25 µM] | 130% [8.25 µM]
CCCCCCCCCCCCC1CCC/C=C\CCC(=O)O1 (stereo not given) | 88.6% | 100% | 117% | 111% | 104% | 111% | 91.8% | 55% | 95.4% | 101%
COc1cc(C2CC(c3cccc(Nc4ccncc4)c3)=NN2c2cc(Cl)cc(Cl)c2)cc(OC)c1OC (stereo not given) | 77.8% | 87% | 64.2% | -29.2% (active) | -68.4% (active) | 37.4% | 0.35% (active) | 17.9% | 101% | -58.7% (active)
NC(=S)N/N=C(/c1ccccc1)c1ccccc1N | 94.9% | 82.2% | 91.8% | 98.5% | 102% | 102% | 88.9% | 87.3% | 101% | 108%
COc1ccc(-c2nc(N=Nc3c(O)[nH]c4ccccc34)nc(N3CCOCC3)c2C#N)cc1 | 81.9% | 38.4% | 77.1% | 68% | 46.5% | 19.6% | 72.1% | 51.7% | 79.7% | 67.8%
Nc1nnc(C(=O)c2cnc3n(c2=O)CCCCC3)s1 | 96.7% | 92.4% | 103% | 101% | 108% | 98.4% | 98% | 102% | 101% | 118%
